Data taken from PubChem BioAssay (NCI).
The panel holds about 83,000 compounds, 20% with a hit somewhere; the sample as a whole holds those more often.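 Negative percent growth values reflect cell death: -40 means 40% of the cells present at the start died, and -100 means all died.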 Unmarked numbers belong to inactive results. Calls of active or inactive are those of the source. How the source made its calls: active means growth percent below 10; inactive means the rest.

Assays:
Test in all cases: NCI-60 one-dose screen, 48 h (100 = growth as untreated, 0 = no growth, -100 = all killed)
Conditions in all cases: 10 µM unless noted
[1] = tested on: SR leukemia
[2] = tested on: RPMI-8226 leukemia
[3] = tested on: OVCAR-8 ovarian
[4] = tested on: OVCAR-5 ovarian
[5] = tested on: OVCAR-4 ovarian
[6] = tested on: SK-OV-3 ovarian
[7] = tested on: IGROV1 ovarian
[8] = tested on: OVCAR-3 ovarian
[9] = tested on: HS 578T breast
[10] = tested on: NCI/ADR-RES ovarian
[11] = tested on: T-47D breast
[12] = tested on: BT-549 breast
[13] = tested on: MDA-MB-435 melanoma
[14] = tested on: SW-620 colon
[15] = tested on: MCF7 breast
[16] = tested on: HCT-116 colon
[17] = tested on: HCC-2998 colon
[18] = tested on: KM12 colon

SMILES	growth [1]	growth [2]	growth [3]	growth [4]	growth [5]	growth [6] [%]	growth [7]	growth [8]	growth [9]	growth [10]	growth [11]	growth [12]	growth [13]	growth [14]	growth [15]	growth [16]	growth [17]	growth [18]
O=C(/C=C/C12c3ccccc3C(c3ccccc31)C1C(=O)NC(=O)C12)c1cccs1 (stereo not drawn)	20.3%	1.76% (active)	18.4%	48%	60%	59.1	37%	-0.389% (active)	36.2%	26.6%	39.9%	33.5%	4.93% (active)	27.1%	14.2%	14.4%	99.4%	22.6%
CCN1C(=O)N(CC)C2C1NN=c1s/c(=C\c3ccc(F)cc3)c(=O)n12 (stereo not drawn)	11.1%	21.3%	2.37% (active)	33.1%	46.4%	37.2	23%	-25.9% (active)	12.4%	1.08% (active)	57.8%	14.5%	-38.8% (active)	19.6%	18.2%	13.6%	18.8%	7.33% (active)
O=C(/C=C/c1ccco1)c1ccc(Nc2ccnc3cc(Cl)ccc23)cc1	-50.4% (active)	-34.9% (active)	81.3%	70.2%	103%	108	120%	78.7%	114%	73.9%	83.7%	88.5%	92.5%	86.3%	56.1%	33.7%	60.7%	80.2%
Cc1nn(C)c2ncnc(Nc3ccccc3Br)c12	84.8%	95.2%	106%	99.6%	109%	99	105%	108%	101%	107%	94.8%	108%	106%	106%	95.6%	110%	108%	108%
Cn1nc(-c2ccc(Cl)cc2)nc2c(=O)n(C)c(=O)nc1-2	-40.5% (active)	-22.7% (active)	-58.8% (active)	-89.1% (active)	-99.7% (active)	32.6	7.78% (active)	-40.2% (active)	-4.75% (active)	-21.5% (active)	-43.2% (active)	-46.5% (active)	-45.8% (active)	-33.2% (active)	-62.5% (active)	-37.7% (active)	-70.2% (active)	-15.3% (active)
CCCCCCCCCCCCCCCCCCOc1ccccc1CC(=O)OCC[N+]1(C)CCCCC1	10%	-10.2% (active)	21.9%	54.8%	32%	96.6	-32.1% (active)	61.7%	62.3%	92.3%	66.9%	58%	57%	68.3%	51.1%	30.2%	40.3%	86.5%
COC(=O)[C@H](C)NC(=O)c1ccc(NC(=O)c2[nH]c(C)c(Cl)c2Cl)c(OCCN)c1	67.2%	96.9%	96.2%	106%	113%	106	104%	108%	101%	107%	99.6%	97%	104%	102%	81.5%	106%	95.4%	92.5%
O=S(=O)(c1ccc(NCSc2nc3ccccc3s2)cc1)c1ccc(NCSc2nc3ccccc3s2)cc1	83.4%	92.1%	96.8%	107%	117%	71.3	97%	97.7%	90.6%	102%	63.9%	87.5%	112%	100%	97.5%	86.5%	95.5%	102%
COc1cc2c(c(OC)c1OC)CCC(c1cccc(NC(=O)c3cccc(Cl)c3)c1)O2 (stereo not drawn)	60.3%	64.9%	95.6%	92.8%	81.1%	72.9	86.8%	92%	76.3%	90.5%	59.1%	97.2%	89.9%	93.9%	84.4%	87.7%	100%	97.1%
O=C1Nc2ccccc2/C1=C/c1cccn1CCCCCCn1c2ccccc2c(=O)c2ccccc21	80.8%	25.3%	47.5%	82.2%	53.8%	87.2	88%	64.9%	96.3%	71.8%	-3% (active)	63.5%	96.7%	102%	1.03% (active)	70.4%	42.8%	12.8%
COc1ccc(C2CC(=O)Oc3c(OC)c4c(c(OC)c32)OCO4)cc1 (stereo not drawn)	61.8%	89.4%	98.2%	92.2%	106%	92	92.7%	109%	93.7%	92.4%	103%	87.6%	56.8%	89.7%	92.7%	96.9%	97%	88.1%
CN(C)CCOc1nc2c3cc([N+](=O)[O-])ccc3nn2c2ccccc12	7.43% (active)	41.8%	31.5%	58.6%	62.4%	34.9	29.8%	63.7%	69.8%	37%	46.5%	69.6%	82.4%	20.4%	16.7%	16.7%	54.6%	41.9%
O=C(OCc1ccc2c(Br)cc(Br)c(O)c2n1)N1CCN(C(=O)c2cc3ccccc3[nH]2)CC1	31.3%	34.3%	25.5%	54.3%	26%	40.1	31.5%	31.3%	48.2%	7.07% (active)	27.9%	56%	43.9%	25.3%	29.5%	22.4%	53.1%	29.5%
CCN1C(=O)N(CC)C2C1NN=c1s/c(=C\c3ccccc3)c(=O)n12 (stereo not drawn)	14.8%	11.6%	-9.95% (active)	30.2%	48.1%	33.5	19.8%	-7.69% (active)	16.8%	2.31% (active)	70.8%	13.2%	-24.8% (active)	18.8%	16.2%	9.74% (active)	16.2%	12.2%
C/C(=C(\c1ccc(OCCCN(C)C)cc1)c1ccc(OC(=O)Cc2ccccc2)cc1)c1ccc(Cl)cc1	-34.9% (active)	27.1%	89.2%	89.3%	69.8%	73.3	88.4%	70.4%	66.4%	85.1%	51.2%	83.9%	57.7%	84.6%	23.5%	58.3%	73.6%	67.4%
CN1CCN(Cc2ccc(NC(=O)c3cncc(C#Cc4c(N)ncc5cc(F)ccc45)c3)cc2C(F)(F)F)CC1	0.501% (active)	-14% (active)	28%	43.7%	54.4%	82.6	15.1%	76.3%	31.8%	10.3%	77%	56.6%	26.4%	-53.1% (active)	-75.9% (active)	-78.7% (active)	51.4%	5.8% (active)
